PubChem BioAssay (NCI)
The panel holds about 79,000 compounds, 15% with a hit somewhere; the sample as a whole holds those more often. Active and inactive are the calls of the source. Rule as the data show it: active = growth inhibition above about 70%; inactive = the rest.

Test: NCI Yeast Anticancer Drug Screen. Data for the bub3 strain (AID 167)
Conditions: S. cerevisiae bub3 mutant strain, at 5.0 µM (retest, dose inferred, filed as 0.5), stronger effect = higher value
How it was run: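 Compounds were applied to a genetically altered yeast strain carrying a cell-cycle control defect. Growth inhibition was scored against vehicle-treated controls.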

SMILES	growth inhibition
O=C1C(=O)C(CCCO)(CCCO)CCCCCCCCC1(CCCO)CCCO	13% (inactive)
CC(C)(C)C(=O)CC(=O)C(F)(F)C(F)(F)C(F)(F)F.CC(C)(C)C(=O)CC(=O)C(F)(F)C(F)(F)C(F)(F)F.CC(C)(C)C(=O)CC(=O)C(F)(F)C(F)(F)C(F)(F)F.[Er]	40% (inactive)
CCCCC(CC)COC(=O)c1cc2ccccc2oc1=O (stereo not given)	11% (inactive)
Nc1ccc(-c2nc3ccccc3s2)cc1I	53% (inactive)
CN1CCC(CCC(=O)OC(C)(C)C)(CN2c3ccccc3Sc3ccccc32)C1 (stereo not given)	-2% (inactive)
COc1cc(C(=O)C=[N+]=[N-])c([N+](=O)[O-])c(OC)c1OC	9% (inactive)
COc1ccc(-n2cc(-c3ccc(Cl)cc3)c3c(N)ncnc32)cc1	0% (inactive)
COc1ccccc1/C=C1\SC(=S)N(/C=C2\C(=O)Oc3ccccc3C2=O)C1=O	20% (inactive)
F[Si](c1ccccc1)(c1ccccc1)c1ccccc1	-5% (inactive)
Cc1c2ccnc(-c3ccc(F)cc3)c2cc2c1[nH]c1ccccc12	-2% (inactive)
CCN(CC)CCNc1c(OC)cc(C)c2sc3ccccc3c(=O)c12	1% (inactive)
O=c1cccc(C2CCc3cc(O)ccc3C2)[nH]1 (stereo not given)	-3% (inactive)
O/N=C1\c2ccccc2-c2ccc(Cl)cc21	-4% (inactive)
CCCCN(CCCC)CC(O)c1cc(-c2ccc(Cl)cc2)nc2c(Cl)cccc12 (stereo not given)	-4% (inactive)
CN(C)c1ccc(-c2c(C#N)c(S)n(NS(=O)(=O)c3ccccc3)c(=O)c2C#N)cc1	45% (inactive)
Clc1ccc2ns[s+]c2c1	26% (inactive)
COc1ccc2c(c1)CC/C(=C\c1ccc(OCCN(C)C)cc1)C2=O	12% (inactive)
CCCCOC(=O)c1cnc[nH]c1=O	-5% (inactive)
COC(=O)c1c(C)cccc1C1CN=NC12Cc1ccc(C)c(C)c1C2=O (stereo not given)	8% (inactive)
CC1CCN(CCOC(=O)C(c2ccccc2)C2C=CCCC2)C1 (stereo not given)	9% (inactive)

SMILES	growth inhibition
CNCC(OB(c1ccccc1)c1ccccc1)c1ccccc1 (stereo not given)	-7% (inactive)
O=C1CCC(Cc2ccc(C(F)(F)F)cc2)C(=O)N1 (stereo not given)	-2% (inactive)
CC(C)(Br)C(Br)C(=O)C(Br)C(C)(C)Br (stereo not given)	-2% (inactive)
CCCCCCCCN(CCCCCCCC)CC(O)c1cc2c(c3ccccc13)CCCC2 (stereo not given)	28% (inactive)
Brc1ccc(CCNCCN2CCCCC2)cc1	15% (inactive)
CC(C)=NNc1ncnc2nc[nH]c12	5% (inactive)
CC1=C/C(=C\c2ccc([N+](=O)[O-])o2)C(=O)O1	49% (inactive)
CCOC(=O)C(=O)Nc1nc2c(s1)C(=O)c1ccccc1C2=O	46% (inactive)
CC1CC2(C)ON=C(c3ccccc3)N2c2ccccc2S1 (stereo not given)	10% (inactive)
N#CC(CC(Br)CBr)(c1ccccc1)c1ccccc1 (stereo not given)	9% (inactive)
Oc1ccc(-c2ccccc2)cc1Cl	-23% (inactive)
C=CCSc1nc2ccccc2c(=O)n1Cc1ccco1	45% (inactive)
CCOC(=O)c1ccc(O)c(OC)c1	61% (inactive)
O=C(COc1ccc2ccccc2c1)NC1c2ccccc2Oc2ccccc21	92% (active)
O=S(=O)(c1ccccc1)n1cc(C[P+](c2ccccc2)(c2ccccc2)c2ccccc2)c2ccccc21	10% (inactive)
CC/C(=N\O)c1ccc2cc(Br)c3ccccc3c2c1	-4% (inactive)
CCOC(=O)C(C)(C)Oc1ccc2c(=O)cc(-c3ccccc3)oc2c1	-17% (inactive)
CC(O)c1c2ccccc2cc2ccccc12 (stereo not given)	-1% (inactive)
CC(=O)OC1CCC2(C)C(CCC3C4=CCC(C5COC(=O)C5)C4(C)CCC32)C1 (stereo not given)	4% (inactive)
NC(C(=O)O)C1=CCCCCC1 (stereo not given)	63% (inactive)

Same assay, conditions: S. cerevisiae bub3 mutant strain, at 50.0 µM (retest, dose inferred, filed as 5.0), stronger effect = higher value

SMILES	growth inhibition
O=C1C(=O)C(CCCO)(CCCO)CCCCCCCCC1(CCCO)CCCO	-7% (inactive)
CC(C)(C)C(=O)CC(=O)C(F)(F)C(F)(F)C(F)(F)F.CC(C)(C)C(=O)CC(=O)C(F)(F)C(F)(F)C(F)(F)F.CC(C)(C)C(=O)CC(=O)C(F)(F)C(F)(F)C(F)(F)F.[Er]	34% (inactive)
CCCCC(CC)COC(=O)c1cc2ccccc2oc1=O (stereo not given)	35% (inactive)
Nc1ccc(-c2nc3ccccc3s2)cc1I	95% (active)
CN1CCC(CCC(=O)OC(C)(C)C)(CN2c3ccccc3Sc3ccccc32)C1 (stereo not given)	78% (active)
COc1cc(C(=O)C=[N+]=[N-])c([N+](=O)[O-])c(OC)c1OC	67% (inactive)
COc1ccc(-n2cc(-c3ccc(Cl)cc3)c3c(N)ncnc32)cc1	3% (inactive)
COc1ccccc1/C=C1\SC(=S)N(/C=C2\C(=O)Oc3ccccc3C2=O)C1=O	38% (inactive)
F[Si](c1ccccc1)(c1ccccc1)c1ccccc1	98% (active)
Cc1c2ccnc(-c3ccc(F)cc3)c2cc2c1[nH]c1ccccc12	1% (inactive)
CCN(CC)CCNc1c(OC)cc(C)c2sc3ccccc3c(=O)c12	33% (inactive)
O=c1cccc(C2CCc3cc(O)ccc3C2)[nH]1 (stereo not given)	-11% (inactive)
O/N=C1\c2ccccc2-c2ccc(Cl)cc21	28% (inactive)
CCCCN(CCCC)CC(O)c1cc(-c2ccc(Cl)cc2)nc2c(Cl)cccc12 (stereo not given)	0% (inactive)
CN(C)c1ccc(-c2c(C#N)c(S)n(NS(=O)(=O)c3ccccc3)c(=O)c2C#N)cc1	93% (active)
Clc1ccc2ns[s+]c2c1	96% (active)
COc1ccc2c(c1)CC/C(=C\c1ccc(OCCN(C)C)cc1)C2=O	25% (inactive)
CCCCOC(=O)c1cnc[nH]c1=O	14% (inactive)
COC(=O)c1c(C)cccc1C1CN=NC12Cc1ccc(C)c(C)c1C2=O (stereo not given)	81% (active)
CC1CCN(CCOC(=O)C(c2ccccc2)C2C=CCCC2)C1 (stereo not given)	55% (inactive)

SMILES	growth inhibition
CNCC(OB(c1ccccc1)c1ccccc1)c1ccccc1 (stereo not given)	99% (active)
O=C1CCC(Cc2ccc(C(F)(F)F)cc2)C(=O)N1 (stereo not given)	-2% (inactive)
CC(C)(Br)C(Br)C(=O)C(Br)C(C)(C)Br (stereo not given)	40% (inactive)
CCCCCCCCN(CCCCCCCC)CC(O)c1cc2c(c3ccccc13)CCCC2 (stereo not given)	95% (active)
Brc1ccc(CCNCCN2CCCCC2)cc1	57% (inactive)
CC(C)=NNc1ncnc2nc[nH]c12	2% (inactive)
CC1=C/C(=C\c2ccc([N+](=O)[O-])o2)C(=O)O1	99% (active)
CCOC(=O)C(=O)Nc1nc2c(s1)C(=O)c1ccccc1C2=O	96% (active)
CC1CC2(C)ON=C(c3ccccc3)N2c2ccccc2S1 (stereo not given)	97% (active)
N#CC(CC(Br)CBr)(c1ccccc1)c1ccccc1 (stereo not given)	11% (inactive)
Oc1ccc(-c2ccccc2)cc1Cl	98% (active)
C=CCSc1nc2ccccc2c(=O)n1Cc1ccco1	77% (active)
CCOC(=O)c1ccc(O)c(OC)c1	93% (active)
O=C(COc1ccc2ccccc2c1)NC1c2ccccc2Oc2ccccc21	96% (active)
O=S(=O)(c1ccccc1)n1cc(C[P+](c2ccccc2)(c2ccccc2)c2ccccc2)c2ccccc21	99% (active)
CC/C(=N\O)c1ccc2cc(Br)c3ccccc3c2c1	87% (active)
CCOC(=O)C(C)(C)Oc1ccc2c(=O)cc(-c3ccccc3)oc2c1	97% (active)
CC(O)c1c2ccccc2cc2ccccc12 (stereo not given)	81% (active)
CC(=O)OC1CCC2(C)C(CCC3C4=CCC(C5COC(=O)C5)C4(C)CCC32)C1 (stereo not given)	91% (active)
NC(C(=O)O)C1=CCCCCC1 (stereo not given)	98% (active)
